# Shown is part of a subset that was picked to be rich in hits.
# VCAM1 pot = TNF alpha stimulated VCAM1 expression potentiation | 93,000 tested, 0.19% active | HUVEC TNFa-stimulated VCAM-1 immunofluorescence, high-content imaging; scaled per plate to unstimulated/TNFa-only wells | AID 808 | activation, % at 2 µM;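 active = activation above the screen mean plus 3 SD, with well images confirming the hit on visual review, cut at about 28% in these data, passing the limit was not always enough; inconclusive = activation above that limit but images do not confirm it; inactive = activation not above that limit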;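 note: signal is the number of cytoplasmic VCAM-1 stained grains per positive cell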
# VCAM1 pot confirm = enhancers of VCAM1 induction in HUVEC – imaging, triplicate retest, confirmation | HUVEC TNFa-stimulated VCAM-1 immunofluorescence imaging | 230 tested, under 10 active | shares compounds with VCAM1 pot | activation, % at 2 µM | AID 1034;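 active = activation above 30% in triplicate retests at 2 µM, then confirmed by visual review of the well images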
# Hits are given with their value; 0 = inactive; ? = inconclusive.
SMILES,VCAM1 pot,others
O=P(/C(=N/O)N1CCCCC1)(N1CCOCC1)N1CCOCC1,0,
O=C(c1ccc2c(c1)ncn2C1CCCCC1)N1CCC2(CC1)OCCO2,0,
CCN(CC)CCN=Cc1c(O)n(Cc2ccccc2)c(=O)[nH]c1=O,0,
CC12CCCCC1N(O)CN2O (stereo not given),0,
CNP1(NC)=NC(C(F)(F)F)=NC(C(F)(F)F)=N1,0,
C=CCOC(=O)C1=C(C)OC(N)=C(C#N)C12C(=O)N(CN1CCOCC1)c1ccccc12 (stereo not given),0,
CC(=NCCN1CCCCC1)c1c(O)[nH]c(=O)[nH]c1=O,0,
Cc1ccc(S(=O)(=O)N(C)CCCC(=O)N2CCN(c3ccccn3)CC2)cc1,81,VCAM1 pot confirm=0
O=C(Nc1ccc(Cl)cc1C(=O)c1ccccc1)c1ccccc1,0,
Cc1ccc2cccc(OC(=O)N3CCCC3)c2n1,?,VCAM1 pot confirm=0

# Source: PubChem (Columbia University Molecular Screening Center)
